# Assay results: PubChem BioAssay AID2669 (National Center for Advancing Translational Sciences (NCATS), 2010)
# Records with an inconclusive call do not appear. Calls of active or inactive are those of the source. Calls follow the shape of the dose curve; as a rule, active = well fitted inhibition curve with a large enough effect; inconclusive = small, poorly fitted or top-dose-only effect, or effect the other way; inactive = flat fitted curve, though single readings scatter.
# Experiment: qHTS Assay Multiplex Screening to Identify Dual Action Probes in a Cell Model of Huntington: Cytoprotection (Protease relase)
# Settings: PC12 HttQ103 cells, Cytotox-Glo protease release, 40 h; series mostly up to 46.1 µM
# Procedure, shortened: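 Cytotox-Glo luminescence of released protease served as the cytoprotection readout. Compounds were added alongside 100 nM final tebufenozide to PC12 cells carrying ecdysone-inducible GFP-tagged HTT exon 1 with 103 glutamines.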
row,Compound,Potency
1,Cc1csc(N/N=C/c2ccc(O)c([N+](=O)[O-])c2)n1,1.78 µM (active)
2,c1csc(-c2cn3c(n2)SCC3)c1,inactive
3,O=C(CN1CCN(c2ccccn2)CC1)NC1CCCC1,inactive
4,COc1cc2nc(N3CCN(C(=O)C4CCCO4)CC3)nc(N)c2cc1OC (configuration not stated),4.47 µM (active)
5,Cn1nnnc1Sc1ncnc2scc(-c3ccc(F)cc3)c12,15.8 µM (active)
6,CC(=O)OCC1=C(C(=O)O)N2C(=O)[C@@H](NC(=O)Cc3cccs3)[C@H]2SC1,inactive
7,CCN(CC)CCNc1ccc(CO)c2sc3ccccc3c(=O)c12,10 µM (active)
8,Cn1nnnc1Sc1ncnc2scc(Br)c12,7.94 µM (active)
9,Cn1nnnc1Sc1ncnc2scc(-c3ccc(C(F)(F)F)cc3)c12,12.6 µM (active)
10,COc1ccc2cc3cc(C(=O)NCc4ccco4)oc3nc2c1,1 µM (active)
11,CC(C(=O)O)c1ccc(N2Cc3ccccc3C2=O)cc1 (configuration not stated),2.24 µM (active)
12,Cn1nnnc1Sc1ncnc2scc(-c3cccc(C(F)(F)F)c3)c12,14.1 µM (active)
13,Cc1ccc(-n2ncc(Br)c(Br)c2=O)cc1,12.6 µM (active)
14,N#Cc1c(C(F)(F)F)cc(-c2cccc(Cl)c2)[nH]c1=O,2.51 µM (active)
15,Cc1ccc(-c2csc3ncnc(Sc4nnnn4C)c23)cc1,14.1 µM (active)
16,NCCCCCc1cnc[nH]1,inactive
17,Fc1cccc(Cl)c1Cn1nnc2c(-n3ccnc3)ncnc21,inactive
18,Cc1cc(C)n(S(=O)(=O)/C=C/c2ccccc2)n1,inactive
19,NC(=O)c1sc2nccc(Nc3ccccc3)c2c1N,inactive
20,Cc1cc(C)nc(Sc2nc(C)nc3c2oc2ccccc23)n1,inactive
21,CCc1nc(SCC(=O)Nc2nc3c(s2)CCCC3)c2ccccc2n1,inactive
22,N#CCSc1nc2ccc(N3CCCCC3)cc2c(=O)n1Cc1ccccc1,22.4 µM (active)
